Screening results (PubChem)
Giardia FBPA inh = qHTS Assay for Inhibitors of Fructose-1,6-bisphosphate Aldolase from Giardia Lamblia. Potency, µM (series often up to 59.6 µM), for inactives: at the top dose activity, negative = inhibition, actives largely listed as inhibitors. purified Giardia FBPA. 290,000 compounds, 0.71% hits. A8B2U2; further: on the % scale 0 is the no-effect control and ±100 the full control effect; nearly all actives have a fitted effect of over 55% in size
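Giardia FBPA (40 nM reagent) was preincubated 10 min at RT with compound (up to 57.5 uM final), then substrate plus GAPDH/TPI/NAD/arsenate coupling system with diaphorase/resazurin was added; resorufin fluorescence (525/598 nm) was read after 20 min.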
LmPK inh = qHTS Assay for Inhibitors of Leishmania Mexicana Pyruvate Kinase (LmPK). 290,000 compounds, 0.37% hits. Potency, µM (highest dose often 57.5 µM), for the others: top-dose activity change, negative = inhibition, actives largely listed as inhibitors. Q27686. AID 1721, 2009. purified LmPK, Kinase-Glo ATP luminescence, 1 h; further: on the % scale 0 is the no-effect control and ±100 the full control effect
Target sequence (Q27686 whole entry, looked up): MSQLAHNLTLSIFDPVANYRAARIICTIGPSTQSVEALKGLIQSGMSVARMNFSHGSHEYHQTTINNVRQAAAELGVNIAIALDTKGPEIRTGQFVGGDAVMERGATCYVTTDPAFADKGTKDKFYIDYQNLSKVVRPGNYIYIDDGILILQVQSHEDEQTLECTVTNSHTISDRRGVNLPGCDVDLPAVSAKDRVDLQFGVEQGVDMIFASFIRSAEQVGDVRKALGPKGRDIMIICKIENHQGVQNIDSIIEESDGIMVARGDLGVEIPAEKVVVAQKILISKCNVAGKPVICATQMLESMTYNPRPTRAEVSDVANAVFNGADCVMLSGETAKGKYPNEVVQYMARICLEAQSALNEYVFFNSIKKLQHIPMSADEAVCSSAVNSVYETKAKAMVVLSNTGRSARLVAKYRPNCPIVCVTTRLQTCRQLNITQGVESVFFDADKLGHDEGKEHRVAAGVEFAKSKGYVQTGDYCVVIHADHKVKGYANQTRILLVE
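In 50 mM imidazole pH 7.2 with 7 mM MgCl2, LmPK (0.1 nM) turned over PEP (0.5 mM) and ADP (0.1 mM) for 1 h at room temperature. Luciferase read-out of ATP.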
Sm TGR inh = qHTS Assay for the Inhibitors of Schistosoma Mansoni Peroxiredoxins; Schistosoma mansoni thioredoxin glutathione reductase (TGR), Q962Y6; purified TGR, DTNB reduction, TNB absorbance 405 nm; Potency, µM (series often up to 114 µM), for inactives: at the top dose activity change, negative = inhibition, usual class: inhibitors; 360,000 compounds, 3% hits; AID 485364, 2010; further: on the % scale 0 is the no-effect control and ±100 the full control effect; nearly all actives have a fitted effect of over 60% in size
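First, TGR (20 nM dispensed) and NADPH were mixed with compound. Second, a 15 min room-temperature incubation followed. Third, further NADPH and then DTNB were added to start the reaction. Finally, TNB absorbance was monitored kinetically.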
NS1 function inh = qHTS Assay for Inhibitors of Influenza NS1 Protein Function | Potency, µM (doses to about 46.1 µM), without a hit: at the top dose activity, positive = more growth | 270,000 compounds, 0.4% hits | AID 2326, 2010; calls by dose curve; further: actives are rising curves; nearly all actives have a fitted effect of over 50% in size
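OD600 was taken as the measure of yeast growth restored by compound in an NS1-expressing S. cerevisiae strain. Cells had been washed out of glucose medium and diluted 1:100 into galactose -URA medium, pH 6.0.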
RE007 growth inh = qHTS Assay for Inhibitors of the HIV-1 protein Vpr; AID 651644, 2012; 360,000 compounds, 0.21% hits; S. pombe RE007 Vpr strain, BacTiter-Glo ATP luminescence, 24 h; Potency, µM (highest dose often 92.2 µM), for the others: at the highest dose activity change, negative = less growth, usual class: inhibitors; active means well fitted falling curve with a large enough effect; inconclusive means small, poorly fitted or top-dose-only effect; inactive means no such curve, though single readings can be large or run the other way; further: on the % scale 0 is the no-effect control and ±100 the full control effect; nearly all actives have a fitted effect of over 50% in size
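Fission yeast strain RE007, carrying one chromosomally integrated HIV-1 vpr copy, was seeded at OD 0.01 in PMG+AL medium with 23 nL pinned compound. After 24 h at 30 °C and 99% humidity, viability was read by BacTiter-Glo luminescence.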
Tb PYK inh = qHTS of Trypanosoma Brucei Inhibitors. pyruvate kinase (Trypanosoma brucei), Q57TT1. TbPYK enzyme, Kinase-Glo Plus ATP luminescence, 45 min. Potency, µM (highest dose often 76.8 µM), inactives show at the top dose activity, negative = inhibition, hits mostly inhibitors. 410,000 compounds, 0.12% hits. AID 624173, 2012; further: on the % scale 0 is the no-effect control and ±100 the full control effect; nearly all actives have a fitted effect of over 50% in size
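TbPYK + substrate in 50 mM TEA pH 7.2, 100 mM KCl, 10 mM MgCl2, 0.05% BSA, 0.01% Tween-20; cpd pinned; ADP 130 uM final; 45 min RT; Kinase-Glo Plus 10 min; luminescence endpoint.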
An asterisk follows results filed as active. Shown are actives, neighbours in structure and some others; about 3.5% of the full set was active somewhere. Unless noted, the call rests on the fitted dose curve; in most records, active means well fitted curve in the direction sought with a large enough effect; inconclusive means small, poorly fitted or top-dose-only effect, or another doubt; inactive means no such curve, though single readings can be large; an effect the other way counts as inactive or inconclusive. Potency means the concentration at half of the fitted maximal effect.

How did O=C(Cn1cc(S(=O)(=O)N2CCN(c3ccccc3F)CC2)c2ccccc2c1=O)Nc1ccc(F)cc1Cl do in these assays?
Sm TGR inh: -1%; Tb PYK inh: 1%

Results for N/C(=N\N=C\c1cccc(O)c1)c1nonc1N ?
Giardia FBPA inh: -3%; LmPK inh: 11µM*; Sm TGR inh: -6%; RE007 growth inh: -11%; Tb PYK inh: inconclusive

Results for Cc1[nH][nH]c(=O)c1C(c1ccc(-c2ccc(Cl)c(C(=O)O)c2)o1)c1c(C)[nH][nH]c1=O ?
Giardia FBPA inh: 7.1µM*; LmPK inh: 0%; Sm TGR inh: 16µM*; NS1 function inh: 3%; RE007 growth inh: -28%; Tb PYK inh: -17%

Results for COc1ccc(Nc2c3c(nc4ccc(NC(=O)/C=C/c5cccc(OC)c5OC)cc24)CCCC3)cc1OC ?
Sm TGR inh: 1%; Tb PYK inh: -7%

Results for O=C(C=Cc1ccccc1Cl)c1ccccc1 ?
RE007 growth inh: -13%; Tb PYK inh: -5%

How did Cc1cccc(N2C(=O)CC(Sc3nnc(C)s3)C2=O)c1 (stereo not given) do in these assays?
Giardia FBPA inh: -1%; LmPK inh: 3%; Sm TGR inh: 3.5µM*; NS1 function inh: -34%; RE007 growth inh: 35µM*; Tb PYK inh: -12%

What do the screens show for `Cc1cc(N2CCCC2)ccc1/C=C1\NC(=S)N(C)C1=O`?
Giardia FBPA inh: -26%; LmPK inh: -4%; Sm TGR inh: -14%; NS1 function inh: 1%; RE007 growth inh: -5%; Tb PYK inh: -18%

Results for CCc1ccc(C2CC(=O)NC(NC(=O)c3ccc(C(C)(C)C)cc3)=N2)cc1 (stereo not given) ?
Sm TGR inh: 12%; Tb PYK inh: 2%

How did CCS(=O)(=O)C1=NN2C(=N)/C(=C\c3ccc(OC(=O)c4ccco4)c(Br)c3)C(=O)N=C2S1 do in these assays?
Giardia FBPA inh: -11%; LmPK inh: -24%; Sm TGR inh: 45µM*; NS1 function inh: 5%

Results for CC1=Nc2cc(C(=O)NC3CCCCC3)ccc2Sc2ccc(Cl)cc21 ?
Sm TGR inh: -6%; Tb PYK inh: 0%

What do the screens show for `COCCCNC(=O)c1c(N)n(Cc2ccco2)c2nc3ccccc3nc12`?
Giardia FBPA inh: inconclusive; LmPK inh: 5%; Sm TGR inh: 4µM*; NS1 function inh: 3%; RE007 growth inh: -7%; Tb PYK inh: -9%

What do the screens show for `COc1cc(NC(=O)c2cc3c(s2)-c2ccccc2OC3)cc(OC)c1OC`?
Sm TGR inh: 7%; Tb PYK inh: inconclusive

Results for CCN(CC)CCCNC1=C(Cl)C(=O)c2ccccc2C1=O ?
Giardia FBPA inh: 18%; LmPK inh: -6%; Sm TGR inh: 35µM*; NS1 function inh: -9%; RE007 growth inh: inconclusive; Tb PYK inh: -6%

How did COC1(OC)N=C(N)C2(C#N)C(c3ccc(F)cc3)C12C#N (stereo not given) do in these assays?
Giardia FBPA inh: inconclusive; LmPK inh: -7%; Sm TGR inh: -15%; NS1 function inh: -2%; RE007 growth inh: -1%; Tb PYK inh: -20%

What do the screens show for `Cc1ccc(C)c(N2CCN(C(=O)Cn3ncc4c(=O)oc5ccccc5c43)CC2)c1`?
Sm TGR inh: 8.9µM*; Tb PYK inh: 2%

How did CCCc1nn2c(=O)cc(COC(=O)c3ccc(NC(=O)COc4ccccc4)cc3)nc2s1 do in these assays?
Sm TGR inh: 4%; Tb PYK inh: 5%

What do the screens show for `COc1ccccc1N1CCN(CC(O)c2c(C)[nH]c3ccccc23)CC1` (stereo not given)?
Giardia FBPA inh: -3%; LmPK inh: 2%; Sm TGR inh: 16µM*; NS1 function inh: 5%; RE007 growth inh: -17%; Tb PYK inh: 1%

How did Brc1cc2[nH]cnc2c2ccccc12 do in these assays?
Giardia FBPA inh: 18µM*; LmPK inh: 0%; Sm TGR inh: inconclusive; NS1 function inh: -85%; RE007 growth inh: -20%; Tb PYK inh: -10%
